Tests used:
[1] = system: Staphylococcus aureus MW2 delta-mecA (mecA-); experiment: normalized GFP fluorescence (growth of mecA- strain) (fraction of control range); higher = more growth of mecA- strain; details: compound concentration: 150 uM; cefoxitin: subinhibitory; fluorescent label: GFP
In short: (§1)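 Pre-induced S. aureus MW2 cells with the gene (DsRed) and without it (GFP) were mixed 1:1 in LB holding a subinhibitory antibiotic dose set daily and grown on 150 μM compound (1.5% DMSO) in 1536-well plates, single replicate, for 20 h at 37 °C. DsRed (540/590) and GFP (485/520) readings were scaled per plate between single-strain control medians. Plates with high untreated ratios and rows with DsRed/GFP >10 were excluded.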

[2] = system: Staphylococcus aureus MW2 (mecA+); experiment: normalized DsRed fluorescence (growth of mecA+ strain) (fraction of control range); higher = more growth of mecA+ strain; details: compound concentration: 150 uM; cefoxitin: subinhibitory; fluorescent label: DsRed
In short: as §1

Row | SMILES | normalized GFP fluorescence [1] | normalized DsRed fluorescence [2]
1 | Cc1c(N)nc(C(CC(N)=O)NCC(N)C(N)=O)nc1C(=O)NC(C(=O)NC(C)C(O)C(C)C(=O)NC(C(=O)NCCc1nc(-c2nc(C(=O)NCCC[S+](C)C)cs2)cs1)C(C)O)C(O[C@@H]1O[C@@H](CO)[C@@H](O)[C@H](O)[C@@H]1O[C@H]1O[C@H](CO)[C@@H](O)[C@H](OC(N)=O)[C@@H]1O)c1cnc[nH]1 (stereo partly drawn) | 0.114 | 0.862
2 | C[C@]12CC[C@H]3[C@@H](CC[C@@]45O[C@@H]4C(O)=C(C#N)C[C@]35C)[C@@H]1CC[C@@H]2O | 0.134 | 1.06
3 | N.N.[Cl][Pt][Cl] | 0.807 | 0.697
4 | O=P1(N(CCCl)CCCl)NCCCO1 (stereo not drawn) | 0.58 | 0.629
5 | NC(=O)CN1CCCC1=O | 0.168 | 0.628
6 | CC[C@@H](c1cccc(O)c1)[C@@H](C)CN(C)C | 0.313 | 0.724
7 | CCC(COC(=O)c1cc(OC)c(OC)c(OC)c1)(c1ccccc1)N(C)C (stereo not drawn) [Trimebutine] | 0.293 | 0.646
8 | COc1ccc(OC)c(C(O)C(C)N)c1 (stereo not drawn) | 0.864 | 0.526
9 | Cc1cccc([C@H](C)c2c[nH]cn2)c1C [Dexmedetomidine] | 0.289 | 0.702
10 | CC(C)CC(N(C)C)C1(c2ccc(Cl)cc2)CCC1 (stereo not drawn) | 0.0915 | –
11 | COc1ccc(C(CN(C)C)C2(O)CCCCC2)cc1 (stereo not drawn) | 0.6 | 0.623
12 | CC(O)(CS(=O)(=O)c1ccc(F)cc1)C(=O)Nc1ccc(C#N)c(C(F)(F)F)c1 (stereo not drawn) [Bicalutamide (Casodex)] | 0.0167 | 0.707
13 | NCCCNCCSP(=O)(O)O | 0.429 | 0.76
14 | COC(=O)C(c1ccccc1)C1CCCCN1 (stereo not drawn) | 0.277 | 0.737
15 | C[C@]12CCC(=O)C(O)=C1CC[C@@H]1[C@@H]2CC[C@]2(C)C(=O)CC[C@@H]12 [Formestane] | 0.477 | 0.7
16 | NCC(CC(=O)O)c1ccc(Cl)cc1 (stereo not drawn) | 0.683 | 0.941
17 | CN1C(=O)C(O)N=C(c2ccccc2)c2cc(Cl)ccc21 (stereo not drawn) | 0.205 | 0.691

— the supplement of paper PMC7695840
